Bioassay records from PubChem BioAssay.
HT1080 IDH1KD tx – qHTS for induction of synthetic lethality in tumor cells producing 2HG: qHTS for the HT-1080-IDH1KD cell line; hit rate 2% among 360,000; Potency, µM (highest dose often 46.1 µM), for inactives: at the highest dose activity, negative = toxicity, actives largely listed as cytotoxic; HT-1080 IDH1 knockdown viability, ATP luminescence, 48 h;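 note: 0% = DMSO wells and -100% = cell-free medium wells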
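Using the IDH1-knockdown HT-1080 line run in the same batch and compound series as the NT line, viability after 48 h at 37 °C was determined by CellTiter-Glo luminescence and expressed as % activity.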
KB-3-1 cytotox – qHTS assay for MDR1-selective chemotherapeutics: Primary screen using the parental adenocarcinoma cell KB-3-1; Potency, µM (doses to about 46.1 µM), hits mostly cytotoxic; AID 1347075, 2019; hit rate 1.4% among 400,000; KB-3-1 viability, CellTiter-Glo ATP luminescence, 72 h; note: nearly all actives have a fitted effect of over 60% in size
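Cytotoxicity in the drug-sensitive parental line KB-3-1 was scored as loss of CellTiter-Glo luminescence following 72 h incubation with compound. Values come from curve fitting of normalized concentration-response data.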
TDP1 cell CPT – qHTS for Inhibitors of human tyrosyl-DNA phosphodiesterase 1 (TDP1): qHTS in cells in presence of CPT. chicken DT40 Tdp1-/-;hTDP1 cells + 20 nM CPT, ATP luminescence, 48 h. Potency, µM (titrated, usually from 46.2 µM), for inactives: top-dose activity change, negative = growth inhibition, actives largely listed as inhibitors. hit rate 12% among 420,000. AID 686979, 2013; note: nearly all actives have a fitted effect of over 55% in size
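Chicken DT40 Tdp1-/- cells stably complemented with human TDP1 were seeded at 400 cells/well in medium containing 20 nM camptothecin, exposed to pin-transferred compounds, and grown at 37 °C for at least 48 hr. Viability was read as ATP luminescence.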
HT1080-NT tox – qHTS for induction of synthetic lethality in tumor cells producing 2HG: qHTS for the HT-1080-NT fibrosarcoma cell line; HT-1080-NT fibrosarcoma viability, CellTiter-Glo ATP luminescence, 48 h; Potency, µM (series often up to 46.1 µM), for the others: at the highest dose activity, negative = less viability, hits mostly cytotoxic; hit rate 1.6% among 360,000;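 note: NT is the 2HG producing partner of a matched IDH1 knockdown line; 0% = DMSO-treated cells and -100% = media-only wells without cells; nearly all actives have a fitted effect of over 55% in size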
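Viability of the 2HG-overproducing fibrosarcoma line after 48 hours of compound exposure at 37 degrees C was determined by luminescence with CellTiter-Glo, and concentration-effect curves were then fitted and categorized.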
TDP1 cell noCPT – qHTS for Inhibitors of human tyrosyl-DNA phosphodiesterase 1 (TDP1): qHTS in cells in absence of CPT; DT40 Tdp1-/- hTDP1 cells, no CPT, ATP luminescence, 48 h; Potency, µM (highest dose often 46.2 µM), without a hit: at the top dose activity change, negative = growth inhibition, actives largely listed as inhibitors; hit rate 15% among 420,000; note: nearly all actives have a fitted effect of over 55% in size
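DT40 Tdp1-/-;hTDP1 cells, no CPT (DMSO vehicle only), 400 cells/well; compounds pin-transferred; ≥48 hr, 37 °C; CellTiter-Glo 30 min RT dark, luminescence read.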
KB-V1 cytotox – qHTS assay for MDR1-selective chemotherapeutics: Primary screen using the drug-selected MDR subline cells KB-V1; KB-V1 MDR cells viability, CellTiter-Glo, 72 h; hit rate 3.4% among 400,000; AID 1347076, 2019; Potency, µM (highest dose often 46.1 µM), hits mostly cytotoxic; note: nearly all actives have a fitted effect of over 60% in size
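Readout: CellTiter-Glo luminescence, 10 min after addition. Cells: KB-V1 MDR subline, 72 h at 37 degrees C with compound. Analysis: corrected, normalized data fitted to concentration-effect curves.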
* hit, by the source's call; i = inactive; ? = inconclusive; · = no result given; [ ] = remark or other dose. Compounds with a hit are over-represented: about 19% of the library has one in this group of screens. Calls come from the whole dose curve; as a rule, active = well fitted curve in the direction sought with a large enough effect; inconclusive = small, poorly fitted or top-dose-only effect, or another doubt; inactive = no such curve, though single readings can be large; an effect the other way counts as inactive or inconclusive. Unless noted, % is set by controls: 0 for no effect and ±100 for the full control effect; potency is the fitted concentration of half-maximal effect.

SMILES	HT1080 IDH1KD tx	KB-3-1 cytotox	TDP1 cell CPT	HT1080-NT tox	TDP1 cell noCPT	KB-V1 cytotox
CCOc1cc(C(=O)Nc2cccc3cccnc23)cc(OCC)c1OCC	·	i	?	·	-102%	i
COC(=O)N[C@@H]1C[C@H]2[C@@H]3CC[C@H]4C[C@@H](OC)CC[C@]4(C)[C@H]3CC[C@]12C	-3%	i	?	-7%	?	i
COc1ccc(N2CCN(CC(=O)c3ccc(O)c(C)c3O)CC2)cc1	-1%	i	?	-2%	21µM*	i
O=C(c1cccs1)N1CCN(c2nc3ccccc3s2)CC1	4%	i	?	-2%	?	i
Cc1ccc(SCC(=O)Nc2ccc(N3CCOCC3)cc2)cc1C	12%	i	-28%	0%[9.24 µM]	-28%	i
CCOc1ccc(CNC(=O)C2CCN(C(=O)N3CC(CC)Oc4ccccc43)CC2)cc1 (configuration not stated)	·	·	15µM*	·	23µM*	·
CC(=O)N1c2c(ccc3ccccc23)C(C)CC12CCCCC2 (configuration not stated)	-24%	i	?	-17%	?	i
NS(=O)(=O)c1ccc(NC(=O)CN2CCc3ccccc3C2)cc1	12%	i	4%	-4%	-11%	i
CCCSc1nc(C)cc(=O)[nH]1	8%	i	5%	5%	-3%	i
c1cc2c(c(CC3CO3)c1CC1CO1)OCCOCCOCCOCCO2 (configuration not stated)	0%	i	2.1µM*	0%	2.3µM*	i
Cc1ccc(-c2nn(-c3ccccc3)cc2NC(=O)c2ccccc2)cc1	-2%	i	21µM*	-9%	21µM*	i
Cc1cccc(C(=O)NCc2cn3cccc(C)c3n2)c1	·	·	-7%	·	2%	·
O=C(COc1ccccc1Cl)Nc1nc2c(s1)CCCC2	·	·	8.2µM*	·	10µM*	·
O=C1C(=NO)CCc2ccccc21	?	?	21µM*	-15%	21µM*	i
COc1cccc(CN(CC2CCCO2)S(=O)(=O)c2ccc(S(=O)(=O)N(C)C)cc2)c1 (configuration not stated)	-29%	i	?	-18%[9.24 µM]	?	?
C[C@H](NC(=O)c1nc[nH]c1C(=O)NCc1ccc(CNC(=O)OC(C)(C)C)cc1)C(=O)OC(C)(C)C	-21%	i	18µM*	-13%	16µM*	i
CCOc1ccc(C(=O)Nc2ccccc2N2CCCC2)cc1	-12%	23µM*	?	-3%	?	?
CCc1nc2ccc(C(=O)N3CCN(c4ccccc4)CC3)cn2c1N(C)CCC(C)C	6.5µM*	?	?	?	21µM*	23µM*
CCOC(=O)N1C(=O)[C@](CC)(c2ccccc2)N1C(=O)OCC	5%	i	8.2µM*	13%	?	i
O=C(/C=C/c1ccc(S(=O)(=O)N2CCOCC2)cc1)N1CCN(c2ccccc2)CC1	-3%	?	12µM*	-7%	1µM*	i
CCCn1ncc(CN2CCC(C(=O)Nc3cccc(-c4cccc(F)c4)c3)CC2)c1C	?	?	15µM*	21µM*	?	i
CC(C)c1ccc(N(C(=O)c2cc3ccccc3oc2=O)C2C=CS(=O)(=O)C2)cc1 (configuration not stated)	10%	i	?	9%	13µM*	?
COc1cn(CC(=O)Nc2c(C)cc(C)cc2C)c(CN2CCCCC2)cc1=O	·	·	14%	·	-9%	·
O=C1C(=Cc2ccncc2)CCCc2ccccc21	?	?	23µM*	-17%	21µM*	?
COc1ccc2[nH]c(=O)c(CN(Cc3ccccc3)Cc3nnnn3CC3CCCO3)cc2c1 (configuration not stated)	-15%	i	?	-23%	?	i
SMILES	HT1080 IDH1KD tx	KB-3-1 cytotox	TDP1 cell CPT	HT1080-NT tox	TDP1 cell noCPT	KB-V1 cytotox
CC(=O)Nc1cc(-c2ccc(N(C)C)cc2)cn2c(-c3ccc(F)cc3)cnc12	?	i	?	?	?	i
COc1cc(C2c3cc4c(cc3OC(NNC(N)=S)C2C)OCO4)cc(OC)c1OC (configuration not stated)	?	1µM*	1.3µM*	1.8µM*	0.92µM*	?
O=C(Nc1cc(S(=O)(=O)N2CCCC2)ccc1OCC(F)(F)F)c1ccncc1	8%	i	-9%	5%	-20%	i
COc1ccc(C(=O)CN2CCN(c3ccc(F)cc3)CC2)cc1	1%	i	1%	0%	-7%	i
Cc1ccc(CCNC(=O)c2nnn(-c3cc(C)cc(C)c3)c2N)cc1	-1%	i	-27%	-10%	?	i
Cc1ccc(C(NC(=O)C2CCN(CCOc3ccccc3)CC2)c2ccccn2)cc1 (configuration not stated)	-12%	i	?	-16%	?	i
O=C(NCc1ccccn1)c1ccc(Cn2c(=S)[nH]c3ccc(Br)cc3c2=O)cc1	7%	i	?	-2%	6.5µM*	i
COc1cccc(C2c3cc4c(cc3OC(NNC(N)=O)C2C)OCO4)c1O (configuration not stated)	6.5µM*	1.5µM*	4.6µM*	4.6µM*	4.1µM*	4.6µM*
CCCCOC(=O)Nc1ccccc1C(N)=O	-11%	i	-23%	0%	-18%	i
CC(C)C[C@H](NC(=O)c1[nH]cnc1C(=O)N[C@@H](Cc1ccccc1)C(=O)OC(C)(C)C)C(=O)OCc1ccccc1	?	i	?	?	23µM*	i
CCn1c(SCc2ccc(OC)c(F)c2)nc2ccccc2c1=O	-14%	i	?	?	-70%	?
